Marburg entry = inhibitors of Marburg virus binding or entry into cells | Marburg virus pseudotype entry/binding inhibition, cell-based | Potency, µM (doses to about 49.2 µM), inactives show at the top dose activity change, negative = inhibition, actives largely listed as inhibitors | 6.5% of 18,000 active | AID 720532
LASV entry inh = blocks Lassa virus binding or cell entry; Lassa virus pseudotyped entry inhibition, cell-based qHTS; Potency, µM (doses to about 49.2 µM), for inactives: at the highest dose activity change, negative = inhibition, hits mostly inhibitors; 4.1% of 18,000 active
* = called active by the depositor; ? = inconclusive; · = no result shown; ! = a repeat was not active; [ ] = another dose, or the depositor's remark. Most compounds without a hit are left out; they make up all but 8.6% or so of the library. The call rests on the fitted dose curve; tested in HEK293 cells. On the % scale 0 is the no-effect control and ±100 the full control effect; potency means the concentration at half of the fitted maximal effect.

SMILES | Marburg entry | LASV entry inh
CN1[C@@H]2CC[C@H]1CC(OC(c1ccc(F)cc1)c1ccc(F)cc1)C2 (some centres undefined) | 7.9µM* | 14µM*
COc1ccccc1C(=O)Nc1cccc(N2CCC(NCc3cnn(-c4ccccc4)n3)CC2)c1 | 11µM* | ?
CC(C)COCC(CN(Cc1ccccc1)c1ccccc1)N1CCCC1 (centres undefined) | 6.3µM* | 14µM*!
C=C[C@H]1CCC=C2C(=O)CCC[C@H]21 | -30%[8.59 µM] | -23%[8.59 µM]
Nc1nc(Cl)c2ncn(C3OC(CO)C(O)C3O)c2n1 (centres undefined) | 19% | 5%
CCCCCC(=O)N1C[C@@H](O)[C@H](n2cc(-c3ccc(F)cc3)nn2)C[C@H]1c1ccc(C)cc1 | -9% | 10%
O=C(C=Cc1ccccc1)N1CCC[C@H]1CO | 43%[8.59 µM] | 3%[8.59 µM]
COc1cc2c(cc1OC)[C@@H]1O[C@](c3ccsc3)(C2)Oc2cc(-c3ccccc3)oc(=O)c21 | ? | 17%[8.59 µM]
COc1ccc2c(c1)CO[C@H]([C@H](O)COC(C)=O)[C@H]2C=Cc1ccccc1 | -2%[8.59 µM] | 0%[8.59 µM]
O[N+]1=CC=CCC1=S.On1ccccc1=S.[Zn] | 4.5µM* | 3.5µM*
O=C(c1cccs1)N1C[C@H](n2cc(C3CC3)nn2)[C@H](O)C[C@@H]1c1ccccc1 | 14% | 9%
C=CC[C@](C)(O)c1ccccc1 | -15% | 0.75µM*!
COC(=O)C1=C[C@]2(c3ccccc3C[C@H](OC)[C@@H]2C)[C@H]2C=C[C@H]1C2 | 8%[8.59 µM] | -23%[8.59 µM]
COC(=O)CC1C2(C)CC34OC5(C)O[C@@]6(C7/C(=C(/OC)C(C)C)C(=O)OC(c8ccoc8)[C@@]7(C)C(OC(=O)C(C)C)C(OC)[C@]6(O5)[C@@]13C)C(OC)[C@]4(OC)C2OC(C)=O (some centres undefined) | 7.1µM* | ?
CCCCCCCC/C=C\CCCCCCCC(=O)NC(C)C(=O)O (centres undefined) | 2% | 6%
O=C(C=Cc1ccc2c(c1)OCO2)c1ccc(F)cc1 | -9%[8.59 µM] | 3%[8.59 µM]
CCN1CCC(C(=O)Nc2n[nH]c3nnc(-c4cccc(F)c4F)cc23)CC1 | -42% | ·
CC(CN1c2ccccc2Sc2ccc(S(=O)(=O)N(C)C)cc21)N(C)C (centres undefined) | ? | -5%
C[C@@H]1C[C@H]2[C@@H]3CCC4=CC(=O)C=C[C@]4(C)[C@@]3(F)[C@@H](O)C[C@]2(C)[C@@]1(O)C(=O)COC(=O)c1cccc(S(=O)(=O)O)c1 | 22% | -18%
CC[C@@]1([C@@H]2O[C@@H]([C@H]3O[C@@](O)(CO)[C@H](C)C[C@@H]3C)C[C@@H]2C)CC[C@H]([C@]2(C)CC[C@]3(C[C@H](O)[C@@H](C)[C@@H]([C@@H](C)[C@@H](OC)C(C)C(=O)O)O3)O2)O1 (some centres undefined) | 0.28µM* | 0.45µM*
CCC[C@H]1CN(Cc2ccccc2)C(=O)[C@H]1CC(=O)NC | 20% | 14%
Cc1ccccc1CNc1ncnc2c1ncn2[C@@H]1O[C@H](CO)[C@@H](O)[C@H]1O | 25% | -4%
O=C1Nc2ccccc2C2(CCN(CCc3ccc(C(F)(F)F)cc3)CC2)O1 | 11µM* | ?
CCCCCCCCCCCCCCCCOP(=O)([O-])OCC[N+](C)(C)C | -10% | 9%
c1ccc([C@H]2CNCc3ccccc32)cc1 | -11% | 1%
SMILES | Marburg entry | LASV entry inh
CNC(=O)c1cncc(C=Cc2ccccc2Cl)c1 | 15% | 61%
CN1CCN(C2=Nc3cc(Cl)ccc3Nc3ccccc32)CC1 | 10µM* | 8.9µM*!
O=C(O)COc1ccccc1/C=N/NC(=O)c1ccncc1 | 15% | -3%
CN(C(=O)Cc1ccc(Cl)c(Cl)c1)[C@H](CN1CCCC1)c1ccccc1 | 7.1µM* | 20µM*
O=[N+]([O-])c1ccc(F)c([N+](=O)[O-])c1 | -4% | -16%
COCCN1C(=O)CC[C@@]23C1=NC(C(=O)OC)=C(C(=O)OC)[C@@H]2N(C)c1ccccc13 | ? | -18%[8.59 µM]
COc1ccc(CC2NCCc3cc(OC)c(OC)cc32)cc1OC (centres undefined) | -18% | 2%
COC(=O)N[C@@H](c1cccc(C)c1)[C@]1(C(C)=O)CCCC1=O | 3%[8.59 µM] | 7%[8.59 µM]
O=C(OCc1cn([C@@H]2C[C@H](c3ccc(Cl)cc3)N(Cc3cccs3)C[C@@H]2O)nn1)c1ccccc1 | -25% | ·
COc1cc2c3cc1Oc1cc(ccc1O)C[C@@H]1c4c(cc(OC)c(O)c4Oc4ccc(cc4)C[C@@H]3N(C)CC2)CC[N+]1(C)C | 1% | -9%
CCC[C@]12CCN3C(=O)N[C@@H](c4ccccc4)[C@](C(=O)OCC)(C1)[C@H]32 | 9%[8.59 µM] | -15%[8.59 µM]
CN(CCCN1c2ccccc2CCc2ccccc21)CC(=O)c1ccc(Cl)cc1 | 7.9µM* | ?
CCc1cc2c(nc1CC)CCN(CCC(C)=NOCC[C@@H]1C=C[C@H](OC(C)=O)[C@@H](COC(C)=O)O1)C2 | ? | 10%[8.59 µM]
CCCCCCCCCCCCCCCCCCNC(=O)OC1CCN(C(=O)OC[C@H](COC(=O)N(Cc2cccc[n+]2CC)C(=O)c2ccccc2OC)OC)CC1 | 11µM* | 13µM*
C[C@@H]1[C@@H](c2ccccc2)Oc2c(Cl)cccc2S(=O)(=O)N1Cc1ccc(F)cc1F | 8% | 3%
COc1ccc(CC2NC[C@H](O)[C@H]2OC(C)=O)cc1 (some centres undefined) | 0.32µM* | 0.32µM*
O=C(Cc1ccc(Cl)c(Cl)c1)N1CCCC[C@H]1CN1CCCC1 | ? | -25%
Nc1nc(N)c(N=O)c(OCC2CCCCC2)n1 | 11µM* | -5%
CC(C)(C)c1ccc(S(=O)(=O)/C=C\C#N)cc1 | 16µM* | 35µM*
COCCN1C(=O)NC(CCc2ccccc2)C(C(=O)OC)=C1C (centres undefined) | 72%[8.59 µM] | 6%[8.59 µM]
COC(=O)Nc1nc2ccc(C(=O)c3cccs3)cc2[nH]1 | 1.1µM*! | ?
COc1cc(/C=C/C(=O)N2CCN(CC(=O)N3CCCC3)CC2)cc(OC)c1OC | 12% | -12%
CC(=O)c1ccc(OCc2cn(CC(=O)c3ccc(O)cc3)nn2)cc1C | 12% | 8%
CCCCCCCC=CC1=CC2(C)CC1(C)C(CCCCCCC)CC2=O (centres undefined) | ? | 4%[8.59 µM]
C=CCN1CC[C@]23CCCC[C@H]2[C@H]1Cc1ccc(O)cc13 | 28µM* | ?
SMILES | Marburg entry | LASV entry inh
CNCCCC1c2ccccc2C=Cc2ccccc21 | 7.1µM* | ?
CCOC(=O)[C@@]1([C@@H](NC(=O)OC)c2ccccc2)CCCC1=O | 12%[8.59 µM] | -2%[8.59 µM]
CC1CC[C@@]2(OC1)OC1C(O)C3C4CC[C@H]5CC(O[C@@H]6O[C@@H](CO)[C@H](OC7OC(CO)C(O)C(OC8OCC(O)C(O)[C@H]8O)[C@@H]7O[C@@H]7OC(CO)[C@H](O)[C@@H](O[C@@H]8OC(CO)C(O)C(O)C8O)C7O)C(O)C6O)C(O)C[C@]5(C)C4CC[C@]3(C)C1C2C (some centres undefined) | ? | 14µM*
COc1cccc(CN2CCCC(c3nc(-c4ccncc4)ncc3-c3ccccc3)C2)c1O (centres undefined) | 11µM* | -30%
CN(C)CC/C=C1/c2ccccc2COc2ccccc21 | ? | 3%
O=C(Nc1ccc([N+](=O)[O-])cc1Cl)c1cc(Cl)ccc1O | 5µM*! | 1.1µM*
CCOC(=O)[C@]12C[C@@H]3OCCN(C(=O)N[C@@H]1c1ccccc1)[C@@H]32 | 2%[8.59 µM] | -6%[8.59 µM]

From PubChem
